This note sets out measurements from the OligoGym collection.
Further: reference of the scale not given here.

One experiment has as its target C11orf53. Description: pooled miR-30 sensor sort-seq; sequence = guide strand. The conditions noted are these: shRNA.
With TATTCTGAAAATCCAGTCCTGA, the sensor-assay potency score (higher = more potent) is -0.0201.

With TTCTGACACCGTAGTAACCTGA, the sensor-assay potency score (higher = more potent) was -0.43. The same measure, in the same setting: the value for TTATTCTGAAAATCCAGTCCTG was 0.403; that for TAGGTCATTTGACACCGTCATG was -1.72; that for TCAGATAAGAAAGATCTTCTGA was 0.556. Regarding TGACACACCTAAAACAATCTTT, the sensor-assay potency score (higher = more potent) came out at 0.469. As for TCTGACACCGTAGTAACCTGAC, the sensor-assay potency score (higher = more potent) stood at 0.0785. In turn, TCGTCCACTAACAAAGAGCAGC came in with a sensor-assay potency score (higher = more potent) of -0.909. The same measure, in the same setting: the value for TAAATAGGAAGTGAGCTGGGTC was 0.00724; that for TTTACTGTTGTGGAAGTCTGAG was -0.231.

In turn, TTACTGTTGTGGAAGTCTGAGT came in with a sensor-assay potency score (higher = more potent) of -0.608. Consider TTTGACACCGTCATGAAAGGGG, for which the sensor-assay potency score (higher = more potent) was 0.41.

The next experiment concerns the target C11orf54. Described as above. The conditions noted are these: shRNA.
Take TTTTATTCAGATCATAAACTTT: the sensor-assay potency score (higher = more potent) is -0.546. The same measure, in the same setting: the figure for ATAAGTAAGGCACACCTCCAAC is -1.21. On the same count and under the same terms, the figure for TTTCATTTCATAAAAATGCAAC is -0.462; for ATAAACTCAGAATTGAACCCGA it is 0.903; for TAAACTCAGAATTGAACCCGAG it is 0.00773. On the same count and under the same terms, the value for TTTCTCACTGTATTTCTCCAGT was -0.237. TCTGAAATGGACCTGCTCCTGC showed a sensor-assay potency score (higher = more potent) of -0.481. On to TATTCCACTATATCTGGAGTAG, for which the sensor-assay potency score (higher = more potent) was -0.318. Consider TTATTCACTTCTTCATCAGAGT, for which the sensor-assay potency score (higher = more potent) is -0.552.

Turning to TGGAGTAGTGTCATAATGGTAG, the sensor-assay potency score (higher = more potent) is -0.457. Still for that read-out and setting: the figure for TTCTTCATCAGAGTTCAAGGGG is 0.466.

A further experiment addresses C12orf42. The description is as above. The conditions noted are these: shRNA.
Regarding TAGGTCTTGTGTGTCTACTGAT, the sensor-assay potency score (higher = more potent) is -0.227. For the sequence TGTGCTTACAGAACACCTGGGG, the sensor-assay potency score (higher = more potent) stood at 0.85. TTTATTAACCTCTTGGAGGGGA came in with a sensor-assay potency score (higher = more potent) of 0.548. Same read-out and setting: the figure for TTCATGTGATTAATGAATCTGG is 0.286. On to TTCATAACAAGGGATGTGCTTT, for which the sensor-assay potency score (higher = more potent) was -0.454. On the same count and under the same terms, the figure for TCTTGTGTGTCTACTGATGTGT is 0.434; for TCGAGCTCTGTGTTACTCGGGC it is -0.424. On the same count and under the same terms, the figure for TGATTAATGAATCTGGAGCAGG is -0.678; for TTAGGTCTTGTGTGTCTACTGA it is 0.176. On the same count and under the same terms, the figure for TCTGCTTTGGATGTCGTCGGGG is -0.507.

Another experiment deals with C13orf33. The description is as above. The conditions noted are these: shRNA.
TCTATCTGTCTTCTTATCTTGG: the sensor-assay potency score (higher = more potent) is -0.385. Still for that read-out and setting: the value for TAACTTAATCGTCTCCTTCTTT was -0.331. Same read-out and setting: the value for TTGCTCAATATAGTTTCCCTGT was -0.333; that for TACCTCTTGATGTAGCTGCTGA was 0.0733. Same read-out and setting: the value for TTTATAATCACAGTAGTTGGTC was 0.0911.
